Results published in PubChem BioAssay (NCATS).
Records with an inconclusive call do not appear. Calls of active or inactive are those of the source. Calls come from the whole dose curve; as a rule, active = well fitted curve in the direction sought with a large enough effect; inconclusive = small, poorly fitted or top-dose-only effect, or another doubt; inactive = no such curve, though single readings can be large; an effect the other way counts as inactive or inconclusive.

Assays:
[1] = tested on: HACAT; experiment: qHTS assay to identify novel small-molecules to repurpose for Merkel cell carcinoma treatment (AID 1296009); conditions: MCC and control cell lines, CellTiter-Glo viability, 72 h; at 44.8 µM (top of the series) unless noted; note: nearly all actives have a fitted effect of over 60% in size
Procedure, shortened: (§1)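 Cells were treated for 72 hr at 37 degree celsius with compounds in 8- or 11-point dose response. Viability was read by CellTiter-Glo luminescence, normalized to no-cell (cytotoxicity) and DMSO controls.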

[2] = tested on: MCC-13; experiment: as above; conditions: MCC and control cell lines, CellTiter-Glo viability, 72 h; series mostly up to 46 µM
Procedure, shortened: as §1

[3] = tested on: MCC-26; experiment: as above; conditions: MCC and control cell lines, CellTiter-Glo viability, 72 h; series mostly up to 46 µM
Procedure, shortened: as §1

[4] = tested on: MKL-1; experiment: as above; conditions: MCC and control cell lines, CellTiter-Glo viability, 72 h; series mostly up to 46 µM
Procedure, shortened: as §1

[5] = tested on: MKL-2; experiment: as above; conditions: MCC and control cell lines, CellTiter-Glo viability, 72 h; series mostly up to 46 µM
Procedure, shortened: as §1

[6] = tested on: UISO; experiment: as above; conditions: MCC and control cell lines, CellTiter-Glo viability, 72 h; series mostly up to 46 µM
Procedure, shortened: as §1

[7] = tested on: WaGa; experiment: as above; conditions: MCC and control cell lines, CellTiter-Glo viability, 72 h; series mostly up to 46 µM
Procedure, shortened: as §1

[8] = tested on: C33A; experiment: Primary qHTS to identify gynecologic anti-cancer compounds using libraries of approved drugs and bioactive compounds (AID 1345084); conditions: Gynecologic cancer cell panel viability, ATPlite luminescence, 48 h; series mostly up to 57.5 µM; note: nearly all actives have a fitted effect of over 55% in size
Procedure, shortened: (§2)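 Cell viability after 48 h drug treatment, ATPlite luminescence readout; five doses.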

[9] = tested on: CAOV3; experiment: as above; conditions: Gynecologic cancer cell panel viability, ATPlite luminescence, 48 h; series mostly up to 57.5 µM
Procedure, shortened: as §2

[10] = tested on: CASKI; experiment: as above; conditions: Gynecologic cancer cell panel viability, ATPlite luminescence, 48 h; series mostly up to 57.5 µM
Procedure, shortened: as §2

[11] = tested on: Es-2; experiment: as above; conditions: Gynecologic cancer cell panel viability, ATPlite luminescence, 48 h; series mostly up to 57.5 µM
Procedure, shortened: as §2

[12] = tested on: HeLa; experiment: as above; conditions: Gynecologic cancer cell panel viability, ATPlite luminescence, 48 h; series mostly up to 57.5 µM
Procedure, shortened: as §2

[13] = tested on: Hek293T; experiment: as above; conditions: Gynecologic cancer cell panel viability, ATPlite luminescence, 48 h, control line for the selectivity index; series mostly up to 57.5 µM
Procedure, shortened: as §2

[14] = tested on: HaCat; experiment: Cytotoxic Profiling of Annotated Libraries Using Quantitative High-Throughput Screening (AID 1296008); conditions: Five cell lines viability, CellTiter-Glo ATP luminescence, 48-72 h; max response: active compounds read low; note: nearly all actives have a fitted effect of over 60% in size
Procedure, shortened: (§3)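 Cells exposed to compounds for 48 or 72 hr at 37 degrees Celsius. Viability read as ATP-coupled luminescence with CellTiter-Glo after 10 min at room temperature.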

[15] = tested on: KB-3-1; experiment: as above; conditions: Five cell lines viability, CellTiter-Glo ATP luminescence, 48-72 h; max response: active compounds read low
Procedure, shortened: as §3

[16] = tested on: NIH3T3; experiment: as above; conditions: Five cell lines viability, CellTiter-Glo ATP luminescence, 48-72 h; max response: active compounds read low
Procedure, shortened: as §3

[17] = tested on: HEK293; experiment: as above; conditions: Five cell lines viability, CellTiter-Glo ATP luminescence, 48-72 h; max response: active compounds read low
Procedure, shortened: as §3

[18] = tested on: HEK293T; experiment: qHTS assay to identify novel small-molecules to repurpose for Merkel cell carcinoma treatment (AID 1296009); conditions: MCC and control cell lines, CellTiter-Glo viability, 72 h; at 44.8 µM (top of the series) unless noted; note: nearly all actives have a fitted effect of over 60% in size
Procedure, shortened: as §1
% is set by controls: 0 for no effect and ±100 for the full control effect.

CN1CCN(CC(=O)N2c3ccccc3C(=O)Nc3cccnc32)CC1
inactive: outcome [1] inactive [at 4.96 µM] | activity change, negative = cytotoxicity [2] 8.41% [at 4.84 µM] | activity change, negative = cytotoxicity [3] 1.14% [at 4.84 µM] | activity change, negative = cytotoxicity [4] -1.15% [at 4.84 µM] | activity change, negative = cytotoxicity [5] 15.9% [at 4.84 µM] | activity change, negative = cytotoxicity [6] 0.833% [at 4.84 µM] | activity change, negative = cytotoxicity [7] 4.82% [at 4.84 µM] | activity change, negative = cytotoxicity [8] -17.4% [at 6.55 µM] | activity change, negative = cytotoxicity [9] 6.09% [at 6.55 µM] | activity change, negative = cytotoxicity [10] 7.9% [at 6.55 µM] | activity change, negative = cytotoxicity [11] 2.19% [at 6.55 µM] | activity change, negative = cytotoxicity [12] 1.94% [at 6.55 µM] | activity change, negative = cytotoxicity [13] 3.74% [at 6.55 µM]

Cc1nc2ccccn2c(=O)c1CCN1CCC(C(=O)c2ccc(F)cc2)CC1
inactive: max response [14] -15.4% | max response [15] -5.16% | max response [16] -5.4% | Potency [2] | Potency [3] | Potency [4] | Potency [5] | Potency [6] | Potency [8] | Potency [9] | Potency [10] | Potency [11] | Potency [13]

C[C@]12CCC(=O)C=C1CC[C@@H]1[C@@H]2C(=O)C[C@@]2(C)[C@H]1CC[C@]2(O)C(=O)CO
inactive: outcome [17] | max response [16] 1.17% | outcome [18] | Potency [2] | Potency [3] | Potency [5] | Potency [6] | Potency [7] | Potency [8] | Potency [9] | Potency [10] | Potency [11] | Potency [12] | Potency [13]

C[N+](C)(C)CCCCCCCCCC[N+](C)(C)C
inactive: Potency [8] | Potency [10] | Potency [11] | Potency [12] | Potency [13]

Fc1ccc(C(c2ccc(F)cc2)N2CCN(C/C=C/c3ccccc3)CC2)cc1
inactive: Potency [2] | Potency [3] | Potency [4] | Potency [6] | Potency [11] | Potency [12] | Potency [13]

CCN(CC)CCOCCOC(=O)C1(c2ccccc2)CCCC1
inactive: outcome [1] | Potency [2] | Potency [3] | Potency [4] | Potency [5] | Potency [6] | Potency [8] | Potency [9] | Potency [10] | Potency [11] | Potency [12] | Potency [13]
